Pf growth 48h: P. falciparum growth inhibition at 48 hours (one generation). P. falciparum luciferase growth in erythrocytes, 48 h. Potency, µM (series often up to 28.7 µM), actives largely listed as inhibitors. 310,000 compounds, 5.9% hits; active = well fitted inhibition curve with a large enough effect; inconclusive = small, poorly fitted or top-dose-only effect, or another doubt; inactive = no such curve, though single readings can be large or run the other way
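Firefly luciferase activity from engineered P. falciparum reports growth; inhibitors lower the luminescent signal. Cultures contained 2% hematocrit erythrocytes at 0.1% final parasitemia.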
NS1 function inh: inhibitors of influenza NS1 protein function | Potency, µM (top dose mostly 46.1 µM) | 270,000 compounds, 0.4% hits; also: actives are rising curves; nearly all actives have a fitted effect of over 50% in size
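S. cerevisiae expressing influenza A NS1, grown in glucose, washed, then diluted 1:100 into pH 6.0 -URA galactose medium with 23 nl compound. Growth recovery read as OD600; NS1-free strain serves as control.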
Shiga toxin inh: inhibitors of Shiga toxin in Vero cells | inhibition, % at 38.7 µM | 290,000 compounds, 9.2% hits | Vero cells, Shiga toxin protein synthesis inhibition reporter | AID 2315; in the data active = inhibition mostly above about 28%, no sharp cut-off; inactive = mostly below about 43%
SARS PLpro yeast: blocks SARS-CoV papain-like protease in a yeast assay | S. cerevisiae expressing SARS-CoV PLpro, growth rescue | Potency, µM (top dose mostly 32.9 µM), usual class: activators | 330,000 compounds, 0.19% hits; also: nearly all actives have a fitted effect of over 55% in size
CHX counter: counter-screen for Shiga toxin inhibitors: cycloheximide protein synthesis inhibition | cell reporter, cycloheximide protein synthesis inhibition counterscreen | 300,000 compounds, 12% hits | AID 2314 | max response, %; in the data active = max response mostly above about 13%, no sharp cut-off; inactive = mostly below about 14%; also: read at 38.3 µM for the half of the compounds with a filed dose
Pf growth 96h: P. falciparum growth inhibition at 96 hours; P. falciparum luciferase reporter growth, 96 h; Potency, µM (top dose mostly 28.7 µM), most hits filed as inhibitors; 320,000 compounds, 6.9% hits; AID 504834; active = well fitted inhibition curve with a large enough effect; inconclusive = small, poorly fitted or top-dose-only effect, or another doubt; inactive = no such curve, though single readings can be large or run the other way
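Plates of compound plus infected erythrocytes (2% hematocrit, 0.05% parasitemia final) incubate 96 hours, 37 C, 5% CO2. Detection reagent added; reduced luminescence from the parasites' luciferase reporter flags inhibition.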
Each line names hits and unclear results; the compound was inactive in the other large screens. In the library only some 21% were active in any assay of this set; here they are far more common. Unless noted, calls follow the shape of the full dose curve.

CCCOc1ccc(C2=NNC(=O)CC2)cc1	CHX counter 15
Cc1ccc(/C=c2\sc3nc(-c4ccccc4Br)nn3c2=O)o1	Pf growth 96h 12µM
C=C(C)CSc1nnc([C@@H]2CCCN2C(=O)OC(C)(C)C)o1	none
O=Cc1cn(-c2ccccc2)nc1-c1cc2ccccc2oc1=O	none (no result: Pf growth 96h)
O=C1[C@H]2[C@@H](c3ccc(Cl)cc3)N3C(=O)N(c4cccc(F)c4)C(=O)[C@@]3(Cc3ccc(Cl)cc3)[C@H]2C(=O)N1C1CCCCC1	Pf growth 48h inconclusive, Pf growth 96h inconclusive
CC(C)(O)C(=O)NNC(=S)Nc1cccc(C(F)(F)F)c1	Pf growth 96h 12µM
COc1ccc(N(CC(=O)N2CC=C(c3ccccc3)CC2)S(=O)(=O)c2c(C)noc2C)cc1	Pf growth 96h 3.7µM (no result: Pf growth 48h)
NN1C(=O)/C(=C2/Sc3ccccc3N2CCCS(=O)(=O)O)SC1=S	none
COc1ccc(SCC(Cc2ccccc2)N2CCN(CCc3ccccc3)CCC2=O)cc1 (stereo not given)	none (no result: Pf growth 48h, NS1 function inh, SARS PLpro yeast, Pf growth 96h)
CCCNc1nc(C)c(C(C)=O)cc1C#N	none (no result: Pf growth 96h)
CC(C)C(C(=O)NCC1CCCO1)N(C(=O)CNS(=O)(=O)c1ccccc1)C1CCCCC1 (stereo not given)	none
O=C(c1cn(-c2ccccc2)nc1-c1cccs1)N1CCN(c2ccc(F)cc2)CC1	Pf growth 48h inconclusive, NS1 function inh inconclusive, Pf growth 96h 9.3µM
Cc1ccc2nc(/N=C(\N)NC(=O)N3c4ccccc4Sc4ccccc43)nc(C)c2c1	none
O=C1C=C(NNC(=O)c2ccncc2)CC(c2ccccc2)C1 (stereo not given)	Pf growth 48h inconclusive, Pf growth 96h inconclusive (no result: NS1 function inh)
CC1CCCN(c2ncnc3c2cnn3-c2ccccc2)C1 (stereo not given)	CHX counter 19.5
Cc1ccc(NS(=O)(=O)c2cc(C(=O)NCc3ccccn3)ccc2Cl)cc1C	Pf growth 96h inconclusive
CCOC(=O)c1ccc(NC(=O)CN2C(=O)CSCC2=O)cc1	none
CCOC(=O)[C@H]1[C@H]2COc3ccc(C)cc3[C@@H]2N2C(=O)c3cc(OC)c(OC)cc3NC(=O)[C@@]12C	Pf growth 48h 12µM, Pf growth 96h inconclusive (no result: NS1 function inh, Shiga toxin inh, CHX counter)
COc1cc(C2NC(=O)NC(c3ccccc3)=C2C(C)=O)c(Br)c(Br)c1O (stereo not given)	Pf growth 48h 1.3µM, Pf growth 96h 0.74µM (no result: Shiga toxin inh)
CCC(=O)NC(c1cccs1)c1cc(Cl)c2ccccc2c1O (stereo not given)	Pf growth 96h inconclusive (no result: NS1 function inh, Shiga toxin inh, CHX counter)
Clc1cccc(OCCCn2ccnc2)c1	Pf growth 96h inconclusive
CCN1CCN(c2oc(-c3ccccc3C)nc2S(=O)(=O)c2ccccc2)CC1	Pf growth 48h inconclusive, Pf growth 96h 9.28µM (no result: NS1 function inh, Shiga toxin inh, CHX counter)
Nc1cc(N2CCNCC2)c([N+](=O)[O-])cc1Cl	none
CC1Cc2ccccc2N1CC(=O)Nc1ccc(N2CCOCC2)cc1 (stereo not given)	none (no result: NS1 function inh)
O=C(Nc1nc(-c2cccnc2)cs1)c1cccc([N+](=O)[O-])c1	Pf growth 96h inconclusive
COC(=O)CCCC1=CC2=C(c3ccccc3)C(=O)C(C)(OC(=O)C3CCCC3)C(=O)C2=CN1CCCCO (stereo not given)	Pf growth 48h inconclusive, Pf growth 96h inconclusive
CCc1ccc(Nc2nnc(SCC(=O)Nc3sccc3C(N)=O)s2)cc1	Pf growth 48h inconclusive, Shiga toxin inh 62, CHX counter 32, Pf growth 96h inconclusive
COc1ccc(CN2CCC(C(=O)Nc3ccc(Oc4cccnc4)cc3)CC2)cc1	Pf growth 48h 11.7µM
CC(C)c1nnc(NC(=O)Cn2nc(-c3ccc4c(c3)OCCO4)ccc2=O)s1	none (no result: Pf growth 96h)
Cc1ccc2cc(CCNC(=O)C(=O)c3c(C)[nH]c4ccccc34)c(=O)[nH]c2c1	Pf growth 48h inconclusive
CC(C)(Oc1ccc(Cl)cc1)C(=O)N1CCN(c2ccccn2)CC1	Pf growth 48h 15µM, SARS PLpro yeast inconclusive (no result: Pf growth 96h)
COc1cc(/C=N/NS(=O)(=O)c2ccc(C)cc2)ccc1OCc1cccc(C(=O)O)c1	Shiga toxin inh 182.6, CHX counter 53.6, Pf growth 96h inconclusive
CNC(=S)N(Cc1ccco1)Cc1cc2cc(OC)ccc2[nH]c1=O	Pf growth 48h 2.62µM
O=C(NCC(O)c1ccccc1)c1ccc(Cl)c(S(=O)(=O)N2CCCC2)c1 (stereo not given)	Pf growth 48h 9.3µM, Pf growth 96h inconclusive (no result: NS1 function inh, Shiga toxin inh, CHX counter)
O=C1CN(C(=O)COC(=O)CCS(=O)(=O)c2ccccc2Cl)c2ccccc2N1	none (no result: Pf growth 48h, NS1 function inh, Shiga toxin inh, CHX counter, Pf growth 96h)
Cc1ccc(N(CC(=O)NC2CCCCC2)C(=O)CNC(=O)c2ccco2)cc1F	none
CCn1cc(-c2ccccc2)c(C(=O)O)c1-c1ccc(OC)cc1	none (no result: NS1 function inh, Shiga toxin inh, CHX counter)
CCOc1ccc(NC(=S)N(Cc2ccc(N(C)C)cc2)Cc2ccco2)cc1	Pf growth 48h inconclusive, Shiga toxin inh 30, CHX counter 16
Cc1occc1-c1nnc(SCC(=O)N2CCN(c3ccccc3F)CC2)n1C	Pf growth 96h 3.7µM
Cc1cccc(N2C(=O)N3[C@H](c4ccc(F)cc4)[C@@H]4C(=O)N(C5CCCCC5)C(=O)[C@@H]4[C@]3(Cc3ccc(Cl)cc3)C2=O)c1	Pf growth 48h inconclusive, NS1 function inh inconclusive, Pf growth 96h inconclusive
COc1ccc(OCC(=O)Nc2ccccc2O)cc1	Shiga toxin inh 75, CHX counter 36 (no result: Pf growth 48h)
Cc1ccc(/C=N/NC(=O)c2ccccc2OCc2cccc(Br)c2)o1	CHX counter 15, Pf growth 96h inconclusive
O=C(NC(=S)Nc1nc2ccccc2s1)c1ccco1	Shiga toxin inh 30, CHX counter 35
Cn1c(O)c(/C=N/N2CCOCC2)c(=O)n(-c2ccccc2)c1=S	none
CCN(CC(=O)NCc1cccs1)C(=O)c1ccc(S(=O)(=O)Nc2ccccc2)cc1	Pf growth 96h inconclusive (no result: NS1 function inh, Shiga toxin inh, CHX counter)
Cc1ccc(C)c(SCC(=O)Nc2cccnc2Cl)c1	Pf growth 48h 10µM, Pf growth 96h inconclusive (no result: NS1 function inh)
CCOC(=O)c1c(C)oc2c1c(C(c1cccnc1)N1CCCCC1)c(O)c1ccccc12 (stereo not given)	Pf growth 48h inconclusive, Shiga toxin inh 95.0, CHX counter 57.1 (no result: Pf growth 96h)
Cc1nn(C(=O)c2ccco2)c(C)c1Br	none (no result: Pf growth 48h, Pf growth 96h)
CCc1ccc2oc(-c3ccc(OC)cc3)cc(=Nc3cccc(C(=O)O)c3)c2c1	Shiga toxin inh 137, CHX counter 58, Pf growth 96h inconclusive (no result: NS1 function inh)
CC[C@]12c3[nH]c4ccc(OC)cc4c3CCN1C(=O)C(CC(=O)NCCCOC)C[C@@H]2C(=O)N1CCN(C(=O)C2CC2)CC1 (stereo not given in full)	none (no result: Pf growth 48h, NS1 function inh, Shiga toxin inh, CHX counter, Pf growth 96h)
CS(=O)(=O)N(CC(=O)N1CCN(c2ccccc2)CC1)c1cc(C(F)(F)F)ccc1Cl	none (no result: Pf growth 96h)

High-throughput results as filed in PubChem.
